# Measurements taken from the supplement of paper PMC8728848.
# Many of the other results were omitted from the sample, so the strongest signals are more common in it than they were.
# B1: PX9937F-bfa-516-16-516 (Bacteroides fragilis) (protein)
# chain: LDIDPTSSIADSNYWKTEAQFSTFNVGLHALLRECSFNFFLLGEPRADIYGDVPFGGEATQGMERLPFNTINKENTGISNFAGMYKVINQINLMIAKTKETTVLSEAGKNYYLGEAYGMRAYLYFHLLRSWGDVILYLDYTNGASLDLSNLSKAASPAEEVMKQIKEDITASEKGFGSDYSFKYGRYYWSMAATQMLKGEVYLWSGRQMGGGTADYTTAKTALQSIVSNANVSLQDDFSKVFAYNNKDNSEIIFSIRNAKDEYNMWDDRFRQNLVPQQAYMTSTYCNKEGVSFKDLPEGQLNGLIRLQIRYDLYNKAFRDGDTRKDASMTAVYQKQQDGTVKYIAPFCNKYQGVLLDGASQRSFLNDYPIYRYADCLLLLAEAKALLGEDPTAEINQVRERAYGKEFFEANKATLAYPNDKGDFYTDNKYMSGDEDPLEAILKERMREFMFEGKRWYDLRLLGADYVTKRTSAVATRLLWPINESVLTDNPALKQTPGYQN
# Legend:
# Assay in all cases: glycan array binding signal (z-score within array); higher = stronger binding
# Conditions in all cases: glycan notation: IUPAC condensed, linker removed
# Gal3S(b1-4)Glc6S = target: Gal3S(b1-4)Glc6S
# Outline: (§1)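 Columns mapping to the same glycan were averaged after glycan names were converted to IUPAC-condensed notation. The data come from 3228 arrays in the Consortium for Functional Glycomics database, limited to those with an available protein sequence. Binding is reported as a within-array Z-score averaged across arrays of one protein sequence and across linkers.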
# GalNAc(a1-3)Gal = target: GalNAc(a1-3)Gal
# Outline: as §1
# [1] = target: GalNAc(b1-3)Gal(a1-4)Gal(b1-4)GlcNAc
# Outline: as §1
# GalNAc(b1-4)Gal(b1-4)Glc = target: GalNAc(b1-4)Gal(b1-4)Glc
# Outline: as §1
# GalNAc3S(b1-4)GlcNAc3S = target: GalNAc3S(b1-4)GlcNAc3S
# Outline: as §1
# GlcA(b1-3)Gal = target: GlcA(b1-3)Gal
# Outline: as §1
# [2] = target: GlcNAc(a1-4)Gal(b1-4)GlcNAc(b1-3)Gal(b1-4)Glc
# Outline: as §1
# [3] = target: GlcNAc(a1-4)Gal(b1-4)GlcNAc(b1-3)Gal(b1-4)[Fuc(a1-3)]GlcNAc(b1-3)Gal(b1-4)[Fuc(a1-3)]GlcNAc
# Outline: as §1
# [4] = target: GlcNAc(b1-3)Gal(b1-4)GlcNAc(b1-2)Man(a1-3)[GlcNAc(b1-3)Gal(b1-4)GlcNAc(b1-2)Man(a1-6)]Man(b1-4)GlcNAc(b1-4)[Fuc(a1-6)]GlcNAc
# Outline: as §1
# [5] = target: GlcNAc(b1-3)Gal(b1-4)GlcNAc(b1-3)Gal(b1-4)GlcNAc(b1-3)Gal(b1-4)GlcNAc(b1-2)Man(a1-3)[GlcNAc(b1-3)Gal(b1-4)GlcNAc(b1-3)Gal(b1-4)GlcNAc(b1-3)Gal(b1-4)GlcNAc(b1-2)Man(a1-6)]Man(b1-4)GlcNAc(b1-4)GlcNAc
# Outline: as §1
# [6] = target: GlcNAc(b1-3)Gal(b1-4)GlcNAc(b1-6)[Gal(b1-3)]GalNAc
# Outline: as §1
# [7] = target: GlcNAc(b1-4)Gal(b1-4)GlcNAc
# Outline: as §1
# Kdn(a2-3)Gal(b1-3)GalNAc = target: Kdn(a2-3)Gal(b1-3)GalNAc
# Outline: as §1
# [8] = target: Man(a1-2)Man(a1-2)Man(a1-3)Man
# Outline: as §1
# [9] = target: Man(a1-3)[Man(a1-6)]Man(a1-6)[Man(a1-3)]Man(b1-4)GlcNAc(b1-4)GlcNAc
# Outline: as §1
# [10] = target: Neu5Ac(a2-3)Gal(b1-3)GlcNAc(b1-3)Gal(b1-3)GlcNAc
# Outline: as §1
# [11] = target: Neu5Ac(a2-3)Gal(b1-3)[Fuc(a1-4)]GlcNAc(b1-3)Gal(b1-4)[Fuc(a1-3)]GlcNAc
# Outline: as §1
# Neu5Ac(a2-3)Gal(b1-4)Glc = target: Neu5Ac(a2-3)Gal(b1-4)Glc
# Outline: as §1
# [12] = target: Neu5Ac(a2-3)Gal(b1-4)GlcNAc(b1-3)Gal(b1-4)GlcNAc(b1-3)Gal(b1-4)GlcNAc
# Outline: as §1
# [13] = target: Neu5Ac(a2-3)Gal(b1-4)GlcNAc(b1-3)[Neu5Ac(a2-3)Gal(b1-4)GlcNAc(b1-6)]GalNAc
# Outline: as §1
binder,measurement,setting,value
B1,glycan array binding signal (z-score),Gal3S(b1-4)Glc6S,-0.009
same,glycan array binding signal (z-score),GalNAc(a1-3)Gal,0.114
same,glycan array binding signal (z-score),[1],1.48
same,glycan array binding signal (z-score),GalNAc(b1-4)Gal(b1-4)Glc,1.77
same,glycan array binding signal (z-score),GalNAc3S(b1-4)GlcNAc3S,-0.23
same,glycan array binding signal (z-score),GlcA(b1-3)Gal,-0.361
same,glycan array binding signal (z-score),[2],-0.323
same,glycan array binding signal (z-score),[3],0.511
same,glycan array binding signal (z-score),[4],1.82
same,glycan array binding signal (z-score),[5],0.988
same,glycan array binding signal (z-score),[6],-0.127
same,glycan array binding signal (z-score),[7],-0.271
same,glycan array binding signal (z-score),Kdn(a2-3)Gal(b1-3)GalNAc,-0.345
same,glycan array binding signal (z-score),[8],-0.273
same,glycan array binding signal (z-score),[9],0.247
same,glycan array binding signal (z-score),[10],-0.249
same,glycan array binding signal (z-score),[11],-0.15
same,glycan array binding signal (z-score),Neu5Ac(a2-3)Gal(b1-4)Glc,-0.325
same,glycan array binding signal (z-score),[12],-0.282
same,glycan array binding signal (z-score),[13],-0.202
